In PubChem BioAssay AID485353 (National Center for Advancing Translational Sciences (NCATS), 2010):
In all, about 330,000 compounds went through this assay and about 610 (0.18%) were called active. Another 2% or so got no clear call; they are omitted. This excerpt belongs to a sample that is enriched for actives. Values without a mark were called inactive. The call rests on the fitted dose curve.

experiment: qHTS of Yeast-based Assay for SARS-CoV PLP; further: nearly all actives have a fitted effect of over 55% in size; on activity, positive = growth rescue: 0% is about no effect; conditions: S. cerevisiae expressing SARS-CoV PLpro; Potency: growth rescue; series mostly up to 32.9 µM; activity, positive = growth rescue: at the top concentration
Potency means the concentration at half of the fitted maximal effect.

| SMILES | activity, positive = growth rescue | Potency |
| --- | --- | --- |
| COc1ccc2ccccc2c1/C=N/NC(=O)c1cc(C)[nH]n1 | -2.51% | – |
| CC(=O)c1ccc(NC(=O)C2CC(=O)Nc3nc4ccccc4n32)cc1 (stereo unspecified) | 0.911% | – |
| CCOC(=O)C1C(=O)OC2(CCCC2)C1C(=O)OCC (stereo unspecified) | -2.52% | – |
| Cc1ccc(SCC(=O)c2sc(-c3ccccc3)nc2C)cc1 | – | 3.55 µM (active) |
| Cc1ccccc1OCc1nnc(SCC(=O)N2c3ccccc3Sc3ccc(Cl)cc32)o1 | -4.39% | – |
| COc1cccc(NC(=O)CN(C)C(C)C(=O)Nc2ccc(C#N)cc2)c1 (stereo unspecified) | 1.84% | – |
| O=C(CC1CCCCC1)NCc1ccco1 | -0.144% | – |
| O=C(Cn1cnc2c(nnn2-c2ccccc2)c1=O)N1CCC(Cc2ccccc2)CC1 | 1.22% | – |
| Cc1cc(C(=O)N/N=C/c2cc([N+](=O)[O-])cc(C)c2O)n[nH]1 | – | 4.47 µM (active) |
| CC1(C)CN=C(N2CCN(c3ncnc4sc5c(c34)CCCC5)CC2)S1 | 1.6% | – |
| Cc1nc(-c2ccc(Cl)cc2)sc1C(=O)CBr | -22% | – |
| CCCCNc1nc2ccccc2nc1NS(=O)(=O)c1cccs1 | -1.16% | – |
| CCOC(=O)c1c(N)c(C#N)nn1-c1ccccc1C(=O)OC | 1.15% | – |
| COc1ccc(NC(=O)CN(C)C(=O)c2ccc(NC3CC3)c([N+](=O)[O-])c2)cc1 | -10.9% | – |
| O=C(Nc1ccc(S(=O)(=O)N2CCCCC2)cc1)C1CC(=O)N(c2ccc(F)cc2)C1 (stereo unspecified) | 0.241% | – |
| C/C(=N\NC(=O)c1cccc([N+](=O)[O-])c1)c1cccnc1 | 1.13% | – |
| CCN1C(=O)[C@@H]2[C@@H](c3ccc(-c4ccccc4)cc3)N3CCCC[C@@]3(C(=O)OC)[C@@H]2C1=O | -2.04% | – |
| Cc1nc2c(C(=O)NCc3cccs3)cnn2c(C)c1Cc1ccc(F)cc1 | 8.47% | – |
| Cc1ccc(N=C2NC(=O)/C(=C/C=C/c3ccco3)S2)cc1C | -2.44% | – |
| COc1ccc(NC(=O)Cn2cc(C(=O)c3ccncc3)c(=O)c3cc(C)ccc32)cc1Cl | -4.91% | – |
| CCOC(=O)N1CCN(C(=O)COC(=O)c2cccc(S(C)(=O)=O)c2)CC1 | -2.34% | – |
| CN(c1ccc2nc3ccccc3c(=O)n2n1)C1CCCCC1 | -12.9% | – |

| SMILES | activity, positive = growth rescue | Potency |
| --- | --- | --- |
| CCCC[C@]12Cc3cc(OC)c(OC)cc3C(O1)C1=C(CC3(CCCCC3)OC1=O)O2 | 5.12% [at 6.58 µM] | – |
| COc1ccc(/C=N/NC(=O)c2ccncc2)cc1CN1CCCc2ccccc21 | 0.0683% | – |
| CCOC(=O)[C@@H]1[C@H]2COc3cc(OC)ccc3[C@H]2N2C(=O)N(c3ccc(F)cc3)C(=O)[C@]12C | 8.51% | – |
| Cc1cc(NC(=O)CS(=O)(=O)c2cn(C)c3ccccc23)no1 | 4.32% | – |
| O=C(CCN1C(=O)C2C3C=CC(C3)C2C1=O)Oc1ccc2ccccc2c1 (stereo unspecified) | 0.162% | – |
| CCCCN(CC(=O)Nc1cccc(S(=O)(=O)N2CCCC2)c1)Cc1nc2ccccc2c(=O)[nH]1 | 4.19% | – |
| CC1CN(C(=S)SCC(=O)c2ccccc2)CC(C)O1 (stereo unspecified) | – | 10 µM (active) |
| COc1cc(C(=O)N/C(=C\c2cn(C)c3ccccc23)C(=O)N2CCOCC2)cc(OC)c1OC | -0.452% | – |
| CC[C@]12c3[nH]c4cc(CCC(=O)N(C)C)ccc4c3CCN1C(=O)[C@@H](CC(=O)NCCCN(C)C)C[C@@H]2C(=O)N1CCN(C(=O)c2ccco2)CC1 | 14.8% | – |
| Nc1nonc1-n1nnc(C(=O)N/N=C\c2ccncc2)c1CN1CCCCC1 | 1.85% | – |
| C=CCNC(=O)/C(=C\c1cccc([N+](=O)[O-])c1)NC(=O)c1ccccc1 | -8.39% | – |
| COc1ccc(C)cc1NC(=O)CSc1ccc(Cl)cc1 | -14.2% | – |
| Cc1ccc(C(=O)COC(=O)CCN2C(=O)C3C4CCC(C4)C3C2=O)cc1C (stereo unspecified) | -3.46% | – |
| COc1ccc(NC(=O)CCS(=O)(=O)c2cc3c(cc2Cl)NC(=O)CO3)cc1OC | – | 10 µM (active) |
| Cc1cccc(N2O[C@H]3C=CC2CCCC3)n1 | -0.669% | – |
| Cn1c(=O)c2c(SCC(=O)N3CCOCC3)nc(C3CC3)nc2n(C)c1=O | -0.998% | – |
| Cc1nc2ccc(C(=O)N/N=C/c3ccc(O)cc3)cc2[nH]1 | -3.37% | – |
| Cc1[nH]n(-c2ccc([N+](=O)[O-])cc2)c(=O)c1C=NCCN1CCN(C(=O)c2ccccc2F)CC1 | -15% | – |
| COC(=O)c1ccc(NC(=O)CN(c2ccc(C)cc2)S(=O)(=O)c2c(C)n[nH]c2C)cc1 | -1.77% | – |
| CCOC(=O)c1sc(/N=C/C2=C(O)CC(C)(C)CC2=O)c(C(=O)OCC)c1C | -0.745% | – |
| CN(C)c1ccc(C(=S)N2CCN(C(=S)Nc3ccc(Cl)cc3)CC2)cc1 | -2.17% | – |
| Cn1c(=O)n(C)c2cc(CNc3ccc(N4CCOCC4)c(C(=O)O)c3)ccc21 | -1.54% | – |

| SMILES | activity, positive = growth rescue | Potency |
| --- | --- | --- |
| COc1ccc(C(C(=O)NC(C)(C)C)N(Cc2ccc(F)cc2)C(=O)CCC(=O)Nc2cc(C)on2)cc1 (stereo unspecified) | 4.76% | – |
| Nc1nonc1-n1nnc(C(=O)N/N=C/c2cc(Br)ccc2O)c1CSC1=NCCS1 | – | 4.47 µM (active) |
| O=C(Oc1cccc(N2C(=O)C3C4c5ccccc5C(c5ccccc54)C3C2=O)c1)c1ccco1 (stereo unspecified) | 17.8% | – |
| O=C(CCl)N(Cc1cccc([N+](=O)[O-])c1)c1cccc(Cl)c1 | -13.9% | – |
| CC(NC(=S)Nc1ccccc1)C1COc2ccccc2O1 (stereo unspecified) | – | 10 µM (active) |
| CCOC(=O)c1c(/N=C/C2C(=O)CC(C)(C)CC2=O)sc(C)c1C | – | 3.16 µM (active) |
| O=C(NN1C(=O)C2CCCCC2C1=O)c1ccco1 (stereo unspecified) | 1.51% | – |
| CC(C)Cc1nnc(NC(=O)CCC(=O)Nc2ccc3cn[nH]c3c2)s1 | -0.296% | – |
| C/C(=N\NC(=O)c1ccoc1C)c1ccccc1O | -15.6% | – |
| COc1ccccc1N1CCN(C(CNC(=O)Oc2ccccc2)c2cccnc2)CC1 (stereo unspecified) | -2.51% | – |
| CC(=O)Nc1cccc2c1[n+]([O-])c(C)c(C)[n+]2[O-] | 2.81% | – |
| C=CCn1c(-c2sc(-c3ccccc3)nc2C)n[nH]c1=S | 5.03% | – |
| C=CCn1c(SCC(=O)NC)nnc1C12CC3CC(CC(C3)C1)C2 | -2.6% | – |
| COc1ccc(Cl)cc1NC(=O)CCS(=O)(=O)c1cc2c(cc1C)NC(=O)CO2 | -0.255% | – |
| COc1cc(N2CCCC2)c(OC)cc1/C=C(/C#N)c1cccc(Br)c1 | 11.2% | – |
| COc1ccc2cc(-c3[nH]ncc3CNCCn3nc(C)cc3C)ccc2c1 | 0.222% | – |
| CCOc1c(Nc2cccc(Cl)c2)c(=O)c1=O | -0.74% | – |
| CN1CCN(C2=NCCO2)CC1 | -0.788% | – |
| CCc1ccc(-c2nn(-c3ccccc3)cc2CSC(=N)N)cc1 | 14.6% | – |
| CC(C)=C1C2CCC1C1C(=O)N(NC(=O)c3ccco3)C(=O)C21 (stereo unspecified) | – | 2.82 µM (active) |
| CC1CCC(NC(=O)CN(C)S(=O)(=O)c2ccc3c(c2)c(=O)n(C)c(=O)n3C)CC1 (stereo unspecified) | -0.025% | – |
| CCCCCOc1ccc(/C=C/C(=O)NCCc2nc3ccccc3[nH]2)cc1OC | 7.21% | – |
